# Vaccinia pol inh – inhibitors of vaccinia virus processive DNA synthesis (E9 polymerase); in vitro processive DNA synthesis, absorbance read-out; hits give low values; normalized absorbance, % (concentration not given with the values); 46,000 compounds, 0.94% hits; in the data active means normalized absorbance mostly below about 85%, no sharp cut-off; inactive means mostly above about 86%
# * = called active by the depositor. Shown is part of a subset that was picked to be rich in hits.
SMILES,Vaccinia pol inh
COC(=O)c1ccc(OCC(O)CN2CC(C)CC(C)C2)cc1 (stereo not given),101
O=C(O)c1ccc2c(c1)N(Cc1ccc(Cl)cc1)CCS2,72*
CCN(CC)C(=O)c1cc(-c2ccco2)nc2ccccc12,87
Oc1ccc(Br)cc1C=NCC1CCCO1 (stereo not given),75*
CCn1c(=NC(=O)c2cccs2)sc2cc(Cl)ccc21,109
O=C(O)c1c2c(nc3ccc(Br)cc13)CCCC2,100
Clc1ccc(-c2nnc(-c3ccc(Cl)cc3)o2)cc1,107
Cc1c(C)c(C)c(CSC2=NCN(C)CN2)c(C)c1C,87
CC(C)C1=NN2C(=N)/C(=C/c3ccccc3)C(=O)N=C2S1,100
COC(CNC(=O)c1cc(Sc2nnc(C)s2)nc2ccccc12)OC,93
c1ccc2c(c1)N1CCCCCC1N2Cc1ccncc1 (stereo not given),101
CCCN=c1cc(-c2ccccc2)oc2ccc(C)cc12,42*
Nc1ccc(-c2ccc(N)cc2)cc1,72*
O=C(NCC1CCCO1)c1cc2sc3ccccc3c2s1 (stereo not given),66*
Cc1nn(C)c(C)c1NC(=O)/C=C/c1ccco1,103
CCc1ccc(N2Cc3ccccc3C2=N)cc1,99
CC(c1ccccc1)N1C(=O)NC(=O)/C(=C/c2coc3ccccc3c2=O)C1=O (stereo not given),91
COC(=O)CNC(=O)c1cn(-c2ccccc2)nc1-c1ccc(F)cc1,112
O=C(CC(=O)c1ccccc1)Nc1cccc(C(=O)O)c1,101
CSc1nc(/N=C/N(C)C)nn1CCC#N,98
Cc1ccc2nc(NC(=O)CSc3nccn3-c3ccccc3)sc2c1,90
O=C(O)CN1C(=O)S/C(=C\c2ccc(Br)cc2)C1=O,94
Cc1ccc(-c2ccc(N)cc2)cc1,93
O=S(=O)(Nc1ccccc1Cl)c1ccccc1,92
COc1ccc(CNc2ncn[nH]2)cc1OC,82*
SMILES,Vaccinia pol inh
O=C(NC1CCCCC1)c1cc2c(=O)[nH]c3ccccc3c2s1,100
COc1ccc(-c2cc(-c3ccccc3)c(C#N)c(SCCS(=O)Cc3ccccc3)n2)cc1 (stereo not given),100
O=C(Nc1ccccc1)OCC1(c2ccccc2)C(=O)c2ccccc2C1=O,100
COc1ccc2c(C)cc(Cl)nc2c1,91
CNC(=O)CC1Nc2ccccc2NC1=O (stereo not given),103
O=C(O)c1c(-c2ccccc2)oc2ccc(OCc3ccc(Cl)cc3)cc12,89
CC1[C@H](C)OC(=O)CC(O)CC(O)CC(O)CCC(O)C(O)C[C@]2(O)CC(O)C(C(=O)O)C(CC(OC3O[C@H](C)[C@@H](O)[C@H](N)[C@@H]3O)/C=C/C=C/C=C/C=C/CC/C=C/C=C/[C@H](C)[C@H]1O)O2 (stereo not given in full),100
N#CC(C#N)=C(N)COc1cccc(C(F)(F)F)c1,110
COc1ccccc1CCNS(=O)(=O)c1ccc(C(=O)O)n1C,105
Cc1ccc2oc(=O)cc(CN3CCOCC3)c2c1,99
COc1ccc(C(=O)CSc2nc3ccccc3s2)cc1,90
COc1ccc2c(C)cc3nncn3c2c1,78*
CC(C)(C(=O)Nc1ccccc1)N(Cc1ccccc1)C(=O)c1ccccc1,106
COC(=O)c1ccc(CSc2nc(-c3ccc(OC)cc3)ns2)o1,100
CCn1c(=O)cc(SCC(=O)NCC2(c3ccccc3)CCCC2)c2ccccc21,100
CN1CCN(Cc2c3ccccc3cc3ccccc23)CC1,88
COc1ccc(-c2ccnc(SCc3ccc(Cl)cc3Cl)n2)cc1,111
Cc1ccc(CCNC(=O)c2cc3c(=O)oc4ccc(C)cc4c3s2)cc1,103
COc1cc(Br)cc(C=Nc2ccccc2)c1O,111
CCn1c2ccccc2c2cc(N)ccc21,92
CCOC(=O)N1CCN(C(=O)c2cc(Nc3ccc(OC)cc3OC)nc3ccccc23)CC1,97
O=C1c2ccccc2C2N1c1ccccc1S(=O)(=O)N2Cc1ccccc1 (stereo not given),100
CC(C)N(Cc1nc(-c2ccccc2)no1)C(=O)C1CCCCC1,99
Cn1nc(-c2ccccc2)c(/C=N/O)c1Cl,100
Clc1ccc2oc(-c3ccccc3)cc(=NCc3cccnc3)c2c1,66*
SMILES,Vaccinia pol inh
O=C(/C=C/c1ccco1)/C=C/c1ccco1,8.6*
Cc1csc2c(N3CCN(C(=O)NC(C)(C)C)CC3)ncnc12,60*
Cc1ccc(CC2SC(=O)NC2=O)cc1Cl (stereo not given),81
CCS(=O)(=O)N1CCN=C1SCc1ccccc1C,78*
C=CCc1c(C)[nH]c2ccc(N)cc2c1=O,101
NC(=O)CCS(=O)(=O)CCN1CCCCC1,98
O=C(/C=C/c1ccccc1)/C=C/c1ccco1,78
FC(F)(F)c1ccnc(SCn2c(=S)sc3ccccc32)n1,106
O=c1c2ccccc2c(C=NCc2cccnc2)c(O)n1-c1ccccc1C(F)(F)F,104
Cc1ccc(C2(C#N)C(=O)Nc3ccccc32)c(C)c1 (stereo not given),104
O=c1c(-c2ccn(-c3ccccc3)n2)c(O)c2ccccc2n1-c1ccccc1,100
FC(F)(F)Oc1ccccc1-c1nnc(-c2ccccc2Cl)o1,100
Cc1ccc(SCc2cn3c(C)cc(C)nc3n2)cc1,103
Cc1nc(N=C(N)N)nc2ccccc12,81
CSC(=NCCc1ccc(Cl)cc1)NS(=O)(=O)c1ccccc1,106
Cc1ccc2oc(=O)c3cc(C(=O)NCCN4CCN(Cc5ccccc5)CC4)sc3c2c1,98
O=c1cc(-c2ccccc2)oc2cc(O)cc(O)c12,100
O=C(NCC1CCCO1)Nc1ccc(Cl)cc1 (stereo not given),80
COc1ccc(-c2ccnc(SCC(=O)c3ccc(Cl)cc3)n2)cc1,99
COc1ccc(-c2csc(-n3nc(C)cc3C)n2)cc1,106
O=C(CSc1ccc2ccccc2c1)OCC(=O)N1CCCC1,82
Cc1cc(C)nc(N2Cc3ccccc3C2=N)n1,69*
c1ccc2[nH]c(CN3CCCCCC3)nc2c1,96
CN1C=C/C(=C\c2cc[n+](C)c3ccccc23)c2ccccc21,84*
O=C(O)/C=C\C(=O)N1CCN(c2nc(-c3ccccc3)ns2)CC1,95
SMILES,Vaccinia pol inh
O=C(Nc1ccc(S(=O)(=O)Nc2nccs2)cc1)c1cc2ccccc2oc1=O,101
CC(=O)Nc1sccc1C(=O)O,92
O=C(COC(=O)Cc1ccccc1)NC1CCCc2ccccc21 (stereo not given),97
c1ccc2c(Nc3nc(-n4ccnc4)nc(-n4ccnc4)n3)cccc2c1,100
CN1C(=O)CC(C(=O)NCCc2ccccc2)SC1=Nc1ccc(I)cc1 (stereo not given),100
Cc1ccc(-n2c(=O)c3c(c4cc(C)ccc4n3C)n(CC(N)=O)c2=O)cc1,93
COc1cccc(-n2cc(C(=O)Nc3cccnc3)c3ccccc3c2=O)c1,109
O=C(O)Cn1c2c(c3ccccc31)CSc1ccc(Cl)cc1-2,71*
O=C(CCS(=O)(=O)c1ccc2c(c1)OCC(=O)N2)NCc1ccccc1Cl,102
O=C(CSc1c[nH]c2ccccc12)N1CCc2ccccc21,100
C=C(C)CSc1nnc(SCc2cccc3ccccc23)s1,92
Cc1ccc(-c2noc(CN(C3CCCCC3)S(=O)(=O)c3ccccc3)n2)cc1,64*

# High-throughput results from PubChem.
